From paper PMC7862700, “An all-to-all approach to the identification of sequence-specific readers for epigenetic DNA modifications on cytosine”

Tests used:
Assay in all cases: DAPPL (digital affinity profiling via proximity ligation, sequencing); 10 mM Tris-HCl pH 7.5, 50 mM NaCl, 1 mM DTT, 4% glycerol, room temperature, 30 min; GST-TFs on glutathione beads, 16-mer random dsDNA library, 0.1% formaldehyde crosslink after washing; high values mean tight binding
FEV = target: T1, FEV (Homo sapiens, UniProt Q99581 1-238); conditions: protein: recombinant; tags: N-terminal GST; dsDNA, one strand shown
T1 sequence: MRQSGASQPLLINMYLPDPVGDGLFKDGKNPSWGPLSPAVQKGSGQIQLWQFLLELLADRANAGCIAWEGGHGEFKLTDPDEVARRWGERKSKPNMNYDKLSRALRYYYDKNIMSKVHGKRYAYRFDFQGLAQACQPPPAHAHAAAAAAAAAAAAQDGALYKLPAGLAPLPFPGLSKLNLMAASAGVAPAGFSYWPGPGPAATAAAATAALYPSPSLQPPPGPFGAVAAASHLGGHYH
How it was run: (§1)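 In yeast, human transcription factors were expressed with a GST fusion, then pulled down on glutathione beads and given DNA barcodes. Pooled with a tag-only sample, they were exposed to 200 nmole of a 16-mer random double-stranded DNA library (Tris/NaCl/DTT/glycerol buffer, room temperature, 30 min), washed, crosslinked with 0.1% formaldehyde, proximity-ligated using BsaI/T4 ligase for 1 h at 37 °C, PCR-amplified and read on an Illumina NextSeq500. Each hexamer's frequency of reads for a factor, divided by the matching frequency for the tag-only sample, gives the binding signal.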

ETV5 = ETV5 (Homo sapiens, UniProt P41161 1-510); conditions: protein: recombinant; tags: N-terminal GST; dsDNA, one strand shown
ETV5, sequence (P41161 whole entry): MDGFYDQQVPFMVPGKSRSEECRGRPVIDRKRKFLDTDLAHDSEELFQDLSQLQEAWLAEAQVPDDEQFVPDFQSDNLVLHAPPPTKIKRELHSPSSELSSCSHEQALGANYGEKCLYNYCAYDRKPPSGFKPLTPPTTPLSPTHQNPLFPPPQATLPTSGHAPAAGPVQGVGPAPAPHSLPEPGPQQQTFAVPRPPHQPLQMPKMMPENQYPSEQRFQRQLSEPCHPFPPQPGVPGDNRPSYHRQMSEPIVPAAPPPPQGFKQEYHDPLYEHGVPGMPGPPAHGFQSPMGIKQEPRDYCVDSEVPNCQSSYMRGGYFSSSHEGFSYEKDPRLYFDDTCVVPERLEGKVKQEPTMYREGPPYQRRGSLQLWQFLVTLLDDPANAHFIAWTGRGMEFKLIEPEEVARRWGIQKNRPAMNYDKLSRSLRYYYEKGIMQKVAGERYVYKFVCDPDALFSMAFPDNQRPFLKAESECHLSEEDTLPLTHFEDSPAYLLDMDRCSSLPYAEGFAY
How it was run: as §1

HSF1 = HSF1 (Homo sapiens, UniProt Q00613 1-529); conditions: protein: recombinant; tags: N-terminal GST; chain copies: 3; dsDNA, one strand shown
HSF1, sequence (Q00613 whole entry): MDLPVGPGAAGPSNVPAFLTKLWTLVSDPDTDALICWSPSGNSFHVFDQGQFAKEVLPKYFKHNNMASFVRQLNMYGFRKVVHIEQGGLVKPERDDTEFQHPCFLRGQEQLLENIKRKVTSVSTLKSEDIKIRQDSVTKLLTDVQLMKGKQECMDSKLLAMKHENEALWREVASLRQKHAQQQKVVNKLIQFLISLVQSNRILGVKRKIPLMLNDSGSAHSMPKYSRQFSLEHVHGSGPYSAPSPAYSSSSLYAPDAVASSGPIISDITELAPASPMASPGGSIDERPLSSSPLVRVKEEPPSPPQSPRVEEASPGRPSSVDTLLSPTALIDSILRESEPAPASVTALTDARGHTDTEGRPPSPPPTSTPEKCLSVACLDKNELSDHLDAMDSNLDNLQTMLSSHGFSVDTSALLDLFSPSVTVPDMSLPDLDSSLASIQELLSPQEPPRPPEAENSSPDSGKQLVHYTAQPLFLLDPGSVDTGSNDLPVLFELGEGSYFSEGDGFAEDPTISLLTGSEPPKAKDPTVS
How it was run: as §1

SPIC = target: T2, SPIC (Homo sapiens, UniProt Q8N5J4 1-248); conditions: protein: recombinant; tags: N-terminal GST; dsDNA, one strand shown
T2 sequence: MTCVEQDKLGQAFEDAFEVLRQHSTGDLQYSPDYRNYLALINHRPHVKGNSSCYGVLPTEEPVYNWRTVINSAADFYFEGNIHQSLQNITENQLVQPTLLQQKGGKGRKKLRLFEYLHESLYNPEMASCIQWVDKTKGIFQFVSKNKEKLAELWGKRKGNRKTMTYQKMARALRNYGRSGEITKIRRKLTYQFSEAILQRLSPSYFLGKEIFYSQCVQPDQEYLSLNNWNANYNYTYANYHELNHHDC
How it was run: as §1

ELF4 = ELF4 (Homo sapiens, UniProt Q99607 1-663); conditions: protein: recombinant; tags: N-terminal GST; dsDNA, one strand shown
ELF4, sequence (Q99607 whole entry): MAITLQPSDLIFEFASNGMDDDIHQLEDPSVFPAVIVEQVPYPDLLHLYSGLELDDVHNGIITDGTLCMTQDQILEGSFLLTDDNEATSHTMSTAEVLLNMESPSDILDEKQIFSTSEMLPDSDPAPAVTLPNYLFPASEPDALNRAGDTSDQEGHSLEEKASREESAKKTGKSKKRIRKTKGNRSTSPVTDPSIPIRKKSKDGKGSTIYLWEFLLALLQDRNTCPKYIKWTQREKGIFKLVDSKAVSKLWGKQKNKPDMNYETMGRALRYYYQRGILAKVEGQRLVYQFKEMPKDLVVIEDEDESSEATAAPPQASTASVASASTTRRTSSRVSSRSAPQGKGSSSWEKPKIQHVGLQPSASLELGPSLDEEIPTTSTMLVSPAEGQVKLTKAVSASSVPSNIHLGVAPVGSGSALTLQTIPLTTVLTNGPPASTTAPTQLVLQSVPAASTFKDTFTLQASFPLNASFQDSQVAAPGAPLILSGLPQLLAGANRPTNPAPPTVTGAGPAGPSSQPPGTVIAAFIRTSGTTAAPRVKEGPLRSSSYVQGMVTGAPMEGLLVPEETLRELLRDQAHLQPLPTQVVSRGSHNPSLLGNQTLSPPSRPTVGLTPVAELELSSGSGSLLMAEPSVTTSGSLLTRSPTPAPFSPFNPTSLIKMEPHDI
How it was run: as §1

ELK4 = target: T3, ELK4 (Homo sapiens, UniProt P28324-2 1-405); conditions: protein: recombinant; tags: N-terminal GST; dsDNA, one strand shown
T3 sequence: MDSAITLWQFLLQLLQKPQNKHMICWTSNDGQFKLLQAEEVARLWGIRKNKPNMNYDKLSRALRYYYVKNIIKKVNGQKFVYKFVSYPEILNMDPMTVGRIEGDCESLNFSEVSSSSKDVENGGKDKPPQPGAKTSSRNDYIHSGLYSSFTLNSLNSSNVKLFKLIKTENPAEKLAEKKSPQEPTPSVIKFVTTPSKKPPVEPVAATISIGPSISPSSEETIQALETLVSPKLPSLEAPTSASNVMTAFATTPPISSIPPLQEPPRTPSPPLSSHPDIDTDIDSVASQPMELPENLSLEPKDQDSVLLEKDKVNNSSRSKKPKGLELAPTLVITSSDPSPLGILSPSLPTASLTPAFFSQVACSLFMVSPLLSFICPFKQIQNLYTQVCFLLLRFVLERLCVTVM
How it was run: as §1

ETV2 = target: T4, ETV2 (Homo sapiens, UniProt O00321 1-342); conditions: protein: recombinant; tags: N-terminal GST; dsDNA, one strand shown
T4 sequence: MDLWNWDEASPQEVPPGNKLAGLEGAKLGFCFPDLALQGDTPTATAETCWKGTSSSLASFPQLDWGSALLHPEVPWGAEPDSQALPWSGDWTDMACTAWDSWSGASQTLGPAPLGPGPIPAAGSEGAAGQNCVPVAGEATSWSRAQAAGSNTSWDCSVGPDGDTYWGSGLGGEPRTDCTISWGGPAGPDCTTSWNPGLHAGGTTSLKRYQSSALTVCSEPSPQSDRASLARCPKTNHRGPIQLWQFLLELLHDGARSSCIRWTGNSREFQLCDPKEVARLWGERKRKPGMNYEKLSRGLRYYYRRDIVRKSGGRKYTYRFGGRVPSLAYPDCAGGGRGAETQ
How it was run: as §1

ELF3 = target: T5, ELF3 (Homo sapiens, UniProt P78545 1-371); conditions: protein: recombinant; tags: N-terminal GST; dsDNA, one strand shown
T5 sequence: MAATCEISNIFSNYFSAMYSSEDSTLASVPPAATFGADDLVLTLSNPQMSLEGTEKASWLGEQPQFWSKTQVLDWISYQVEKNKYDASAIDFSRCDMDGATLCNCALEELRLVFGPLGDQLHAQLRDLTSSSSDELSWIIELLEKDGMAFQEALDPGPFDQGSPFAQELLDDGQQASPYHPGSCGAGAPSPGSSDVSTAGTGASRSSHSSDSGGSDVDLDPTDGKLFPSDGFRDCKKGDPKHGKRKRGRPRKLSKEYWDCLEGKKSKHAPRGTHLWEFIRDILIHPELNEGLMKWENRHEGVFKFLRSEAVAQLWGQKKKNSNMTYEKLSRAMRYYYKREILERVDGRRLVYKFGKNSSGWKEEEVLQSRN
How it was run: as §1

CRX = CRX (Homo sapiens, UniProt O43186 1-299); conditions: protein: recombinant; tags: N-terminal GST; dsDNA, one strand shown
CRX, sequence (O43186 whole entry): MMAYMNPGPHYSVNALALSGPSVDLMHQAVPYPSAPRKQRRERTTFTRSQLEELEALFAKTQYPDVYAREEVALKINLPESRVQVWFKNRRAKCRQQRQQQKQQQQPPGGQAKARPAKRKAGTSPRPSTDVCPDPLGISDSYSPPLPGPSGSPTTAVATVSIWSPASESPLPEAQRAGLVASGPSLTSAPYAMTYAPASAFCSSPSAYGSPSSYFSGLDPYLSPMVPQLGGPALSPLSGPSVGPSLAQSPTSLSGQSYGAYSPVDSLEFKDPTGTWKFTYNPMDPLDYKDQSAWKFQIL
How it was run: as §1

ETV1 = ETV1 (Homo sapiens, UniProt P50549 1-477); conditions: protein: recombinant; tags: N-terminal GST; dsDNA, one strand shown
ETV1, sequence (P50549 whole entry): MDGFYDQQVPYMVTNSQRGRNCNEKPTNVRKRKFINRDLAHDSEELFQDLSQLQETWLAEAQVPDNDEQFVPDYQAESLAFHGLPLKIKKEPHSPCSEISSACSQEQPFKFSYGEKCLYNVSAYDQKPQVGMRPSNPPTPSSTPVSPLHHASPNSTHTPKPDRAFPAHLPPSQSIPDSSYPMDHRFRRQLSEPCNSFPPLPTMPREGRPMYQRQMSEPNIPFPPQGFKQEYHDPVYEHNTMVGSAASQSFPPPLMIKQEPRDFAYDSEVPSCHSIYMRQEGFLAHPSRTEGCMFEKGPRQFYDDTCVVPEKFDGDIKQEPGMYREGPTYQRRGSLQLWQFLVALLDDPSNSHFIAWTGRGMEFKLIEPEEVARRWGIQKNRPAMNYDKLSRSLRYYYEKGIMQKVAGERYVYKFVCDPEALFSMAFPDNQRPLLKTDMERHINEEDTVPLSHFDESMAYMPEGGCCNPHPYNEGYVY
How it was run: as §1

ERF = target: T6, ERF (Homo sapiens, UniProt P50548 1-548); conditions: protein: recombinant; tags: N-terminal GST; dsDNA, one strand shown
T6 sequence: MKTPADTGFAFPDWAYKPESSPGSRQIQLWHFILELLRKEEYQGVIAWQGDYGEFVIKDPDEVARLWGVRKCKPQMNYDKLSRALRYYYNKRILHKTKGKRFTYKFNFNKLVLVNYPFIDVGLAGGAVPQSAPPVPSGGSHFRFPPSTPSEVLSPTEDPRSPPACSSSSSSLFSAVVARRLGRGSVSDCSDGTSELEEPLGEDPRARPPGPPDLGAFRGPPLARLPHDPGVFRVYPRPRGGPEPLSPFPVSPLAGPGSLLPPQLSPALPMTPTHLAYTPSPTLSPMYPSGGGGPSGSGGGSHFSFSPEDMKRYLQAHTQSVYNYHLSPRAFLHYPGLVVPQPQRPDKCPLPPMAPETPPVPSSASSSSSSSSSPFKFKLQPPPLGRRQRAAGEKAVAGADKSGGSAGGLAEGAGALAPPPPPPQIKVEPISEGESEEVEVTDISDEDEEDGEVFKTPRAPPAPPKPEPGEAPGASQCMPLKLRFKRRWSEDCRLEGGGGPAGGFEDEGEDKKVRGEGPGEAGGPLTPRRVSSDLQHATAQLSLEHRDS
How it was run: as §1

ETV3L = target: T7, ETV3L (Homo sapiens, UniProt Q6ZN32 1-361); conditions: protein: recombinant; tags: N-terminal GST; dsDNA, one strand shown
T7 sequence: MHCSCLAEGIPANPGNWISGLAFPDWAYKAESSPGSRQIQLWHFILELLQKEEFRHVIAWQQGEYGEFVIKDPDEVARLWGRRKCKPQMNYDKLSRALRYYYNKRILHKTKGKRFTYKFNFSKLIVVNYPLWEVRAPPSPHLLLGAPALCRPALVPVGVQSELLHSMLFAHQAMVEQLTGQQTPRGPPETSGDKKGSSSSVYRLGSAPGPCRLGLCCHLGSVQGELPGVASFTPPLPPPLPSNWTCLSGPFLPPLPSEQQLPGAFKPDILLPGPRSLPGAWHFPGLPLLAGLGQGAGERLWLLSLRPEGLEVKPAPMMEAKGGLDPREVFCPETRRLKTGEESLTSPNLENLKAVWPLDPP
How it was run: as §1

ETS2 = target: T8, ETS2 (Homo sapiens, UniProt P15036 1-469); conditions: protein: recombinant; tags: N-terminal GST; dsDNA, one strand shown
T8 sequence: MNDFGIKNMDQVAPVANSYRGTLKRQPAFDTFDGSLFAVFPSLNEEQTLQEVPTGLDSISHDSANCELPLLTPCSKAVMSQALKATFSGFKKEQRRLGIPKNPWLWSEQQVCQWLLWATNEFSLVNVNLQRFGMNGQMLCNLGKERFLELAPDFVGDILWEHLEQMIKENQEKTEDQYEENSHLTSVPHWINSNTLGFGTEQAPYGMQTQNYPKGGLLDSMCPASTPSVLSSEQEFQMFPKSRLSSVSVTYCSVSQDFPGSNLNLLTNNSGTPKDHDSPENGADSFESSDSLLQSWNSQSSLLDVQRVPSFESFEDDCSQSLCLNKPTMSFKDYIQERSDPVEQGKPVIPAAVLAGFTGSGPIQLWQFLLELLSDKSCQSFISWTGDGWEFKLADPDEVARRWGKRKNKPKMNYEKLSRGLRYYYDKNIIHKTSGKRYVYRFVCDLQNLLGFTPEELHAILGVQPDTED
How it was run: as §1

SPDEF = target: T9, SPDEF (Homo sapiens, UniProt O95238 1-335); conditions: protein: recombinant; tags: N-terminal GST; dsDNA, one strand shown
T9 sequence: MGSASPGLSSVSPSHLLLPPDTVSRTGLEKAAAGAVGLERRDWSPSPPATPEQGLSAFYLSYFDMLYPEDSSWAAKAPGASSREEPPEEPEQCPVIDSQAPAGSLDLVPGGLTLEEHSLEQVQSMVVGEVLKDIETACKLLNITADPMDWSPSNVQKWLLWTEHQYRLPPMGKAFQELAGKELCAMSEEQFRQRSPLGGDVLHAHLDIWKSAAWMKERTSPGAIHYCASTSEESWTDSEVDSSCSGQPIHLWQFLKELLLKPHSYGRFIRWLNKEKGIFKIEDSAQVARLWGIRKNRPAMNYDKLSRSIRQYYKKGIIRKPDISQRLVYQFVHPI
How it was run: as §1

ETV7 = target: T10, ETV7 (Homo sapiens, UniProt Q9Y603 1-341); conditions: protein: recombinant; tags: N-terminal GST; dsDNA, one strand shown
T10 sequence: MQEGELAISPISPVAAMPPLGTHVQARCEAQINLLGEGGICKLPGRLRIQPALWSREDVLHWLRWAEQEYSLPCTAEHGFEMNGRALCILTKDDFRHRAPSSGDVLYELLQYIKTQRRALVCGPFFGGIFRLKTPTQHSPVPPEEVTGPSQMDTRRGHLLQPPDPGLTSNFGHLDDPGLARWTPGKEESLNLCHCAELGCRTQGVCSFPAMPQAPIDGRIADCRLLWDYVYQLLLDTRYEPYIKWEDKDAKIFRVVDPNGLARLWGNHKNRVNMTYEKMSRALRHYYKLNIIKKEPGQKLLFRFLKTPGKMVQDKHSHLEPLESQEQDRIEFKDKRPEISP
How it was run: as §1

ELF5 = target: T11, ELF5 (Homo sapiens, UniProt Q9UKW6-2 1-255); conditions: protein: recombinant; tags: N-terminal GST; dsDNA, one strand shown
T11 sequence: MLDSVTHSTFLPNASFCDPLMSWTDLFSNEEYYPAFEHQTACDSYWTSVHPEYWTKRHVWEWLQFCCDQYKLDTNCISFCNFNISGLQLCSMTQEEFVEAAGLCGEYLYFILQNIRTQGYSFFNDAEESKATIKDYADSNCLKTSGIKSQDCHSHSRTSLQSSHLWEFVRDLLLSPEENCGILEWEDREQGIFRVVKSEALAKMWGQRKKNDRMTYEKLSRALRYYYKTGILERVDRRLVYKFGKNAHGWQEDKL
How it was run: as §1

ETV3 = target: T12, ETV3 (Homo sapiens, UniProt P41162-2 1-143); conditions: protein: recombinant; tags: N-terminal GST; dsDNA, one strand shown
T12 sequence: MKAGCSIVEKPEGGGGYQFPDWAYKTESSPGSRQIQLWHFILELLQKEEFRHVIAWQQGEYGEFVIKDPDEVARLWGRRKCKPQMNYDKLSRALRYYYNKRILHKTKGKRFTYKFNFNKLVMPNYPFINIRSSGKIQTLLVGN
How it was run: as §1

ETV6 = ETV6 (Homo sapiens, UniProt P41212 1-452); conditions: protein: recombinant; tags: N-terminal GST; dsDNA, one strand shown
ETV6, sequence (P41212 whole entry): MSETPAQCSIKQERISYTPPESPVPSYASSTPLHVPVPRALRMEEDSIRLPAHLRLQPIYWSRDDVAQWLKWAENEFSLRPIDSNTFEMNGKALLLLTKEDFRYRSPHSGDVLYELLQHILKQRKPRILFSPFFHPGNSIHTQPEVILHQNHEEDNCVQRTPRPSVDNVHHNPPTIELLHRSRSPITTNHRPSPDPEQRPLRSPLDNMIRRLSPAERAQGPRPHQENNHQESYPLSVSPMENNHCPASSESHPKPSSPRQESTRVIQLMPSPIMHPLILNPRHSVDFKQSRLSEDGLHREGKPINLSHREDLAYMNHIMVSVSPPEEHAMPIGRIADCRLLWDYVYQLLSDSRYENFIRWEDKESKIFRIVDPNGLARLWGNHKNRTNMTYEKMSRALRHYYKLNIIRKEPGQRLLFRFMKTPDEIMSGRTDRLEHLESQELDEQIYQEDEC
How it was run: as §1

In the case of CTCGAA, the binding signal (FEV) is reported as 1.17 fold enrichment (6-mer frequency, TF over GST control), the binding signal (ETV5) is reported as 1.2 fold enrichment (6-mer frequency, TF over GST control) and the binding signal (HSF1) is reported as 4.2 fold enrichment (6-mer frequency, TF over GST control). The binding signal (SPIC) was 1.15 fold enrichment (6-mer frequency, TF over GST control), the binding signal (ELF4) was 1.2 fold enrichment (6-mer frequency, TF over GST control) and the binding signal (ELK4) was 1.34 fold enrichment (6-mer frequency, TF over GST control). For the same sequence, the binding signal (ETV2) was 1.16 fold enrichment (6-mer frequency, TF over GST control), the binding signal (ELF3) was 1.11 fold enrichment (6-mer frequency, TF over GST control) and the binding signal (CRX) was 1.9 fold enrichment (6-mer frequency, TF over GST control). The binding signal (ETV1) was 1.1 fold enrichment (6-mer frequency, TF over GST control), the binding signal (ERF) was 1.22 fold enrichment (6-mer frequency, TF over GST control) and the binding signal (ETV3L) was 1.24 fold enrichment (6-mer frequency, TF over GST control). The binding signal (ETS2) was 1.2 fold enrichment (6-mer frequency, TF over GST control), the binding signal (SPDEF) was 1.11 fold enrichment (6-mer frequency, TF over GST control) and the binding signal (ETV7) was 1.19 fold enrichment (6-mer frequency, TF over GST control). For the same sequence, the binding signal (ELF5) was 1.17 fold enrichment (6-mer frequency, TF over GST control), the binding signal (ETV3) was 1.18 fold enrichment (6-mer frequency, TF over GST control) and the binding signal (ETV6) was 1.12 fold enrichment (6-mer frequency, TF over GST control).
